# Reference: PubChem BioAssay (NCATS)
# Where “and” joins values, the source holds several entries; their conditions need not be identical. Equal values may be shown once. Results filed as inconclusive are left out. A call without a number means that no potency is given here. Calls of active or inactive are those of the source. The call rests on the fitted dose curve; in most records, active means well fitted curve in the direction sought with a large enough effect; inconclusive means small, poorly fitted or top-dose-only effect, or another doubt; inactive means no such curve, though single readings can be large; an effect the other way counts as inactive or inconclusive.
# Columns and labels:
# [1] = system: Zika virus NS2B-NS3 protease; assay: Primary screen GU AMC qHTS for Zika virus inhibitors (AID 1347154); further: nearly all actives have a fitted effect of over 70% in size
# How it was run: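 Fluorogenic AMC-substrate cleavage by noncovalent NS2B-NS3 protease complex (25 nM, pH 8.0 Tris buffer with Tween 20) followed for 15 minutes at room temperature (~20% conversion). Percent inhibition from ex340/em450 signal change, fitted by 4-parameter Hill equation.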
# [2] = Confirmatory screen GU Rhodamine qHTS for Zika virus inhibitors qHTS (AID 1347157); settings: purified enzyme assay, Rhodamine110 substrate fluorescence, 15 min; further: potency means the concentration at half of the fitted maximal effect; nearly all actives have a fitted effect of over 70% in size
# How it was run: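 In dose–response format, inhibition of unlinked protease (25 nM) was measured with 1.5 microM bis-peptide Rhodamine110 substrate. Aprotinin served as the intraplate control.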
# [3] = ZIKV-mCherry secondary qHTS for Zika virus inhibitors (AID 1347158); further: top concentration of the series differs between compounds
# How it was run: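 Vero, 5,000 cells/well, o/n 37 °C; cpd pin-transferred in DMSO; ZIKV-mCherry MOI 1, 48-72 h 37 °C; 32% PFA stock fix, Hoechst; imaged 10x DAPI/mCherry; mCherry+ threshold 450 RFU; % infection.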
# [4] = system: Zika virus NS2B-NS3 protease (linked); assay: 384 well plate NINDS AMC confirmatory qHTS for Zika virus inhibitors (AID 1347163); settings: Recombinant NS2B-NS3 protease, Ac-VKTGKR-AMC fluorescence; further: potency means the concentration at half of the fitted maximal effect; nearly all actives have a fitted effect of over 50% in size
# How it was run: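 Linked NS2B-NS3 protease (final 5 nM, 30 nM or 60 nM) was preincubated with compounds (final up to 1 mM) for ~15 minutes. Ac-VKTGKR-AMC substrate (final 30 microM) then reacted for 25 minutes at room temperature in the dark. Fluorescence (ex 355/em 460 nm) was normalized to no-enzyme and no-inhibitor controls.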
# [5] = system: Zika virus NS2B-NS3 protease (unlinked complex); assay: Primary screen GU Rhodamine qHTS for Zika virus inhibitors: Unlinked NS2B-NS3 protease assay (AID 1347159); further: nearly all actives have a fitted effect of over 60% in size
# How it was run: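 A qHTS format was used, with compound concentrations ranging up to 114 microM. Each compound was preincubated with 25 nM NS2B-NS3 protease, and the substrate was then added at 1.5 microM. Curves were fitted with a 4-parameter Hill model.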
# [6] = system: Zika virus NS2B-NS3 protease (linked construct); assay: 384 well plate NINDS Rhodamine confirmatory qHTS for Zika virus inhibitors (AID 1347164);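 further: fluorescence from protease cleavage of Ac-LKRR-rhodamine 110 substrate; nearly all actives have a fitted effect of over 65% in size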; further: potency means the concentration at half of the fitted maximal effect
# How it was run: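 Fluorescence at 485/538 nm was measured 25 minutes after adding 10 microM Ac-LKRR-Rd substrate, in the dark at room temperature. The protease (5, 30 or 60 nM final) had been preincubated ~15 minutes with compound; aprotinin as control.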
# [7] = system: Zika virus NS2B-NS3 protease (linked construct); assay: Primary screen NINDS Rhodamine qHTS for Zika virus inhibitors (AID 1347160); further: nearly all actives have a fitted effect of over 55% in size
# How it was run: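 Kinetic fluorescence (Ex 480 nm, Em 540 nm) over 15 min with 1.5 microM Rhodamine110 peptide and 25 nM linked protease.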
compound,measurement,setting,value
C[C@@H](CN1CCC(Cc2ccccc2)CC1)[C@@H](O)c1ccc(O)cc1,Potency,[1],inactive
CCCN(CC1CC1)c1nc(C)nc(Nc2c(Cl)cc(Cl)cc2Cl)c1Cl,Potency,[1],inactive
O=C(Nc1cccc(C(=O)Nc2ccc(S(=O)(=O)O)c3cc(S(=O)(=O)O)cc(S(=O)(=O)O)c23)c1)Nc1cccc(C(=O)Nc2ccc(S(=O)(=O)O)c3cc(S(=O)(=O)O)cc(S(=O)(=O)O)c23)c1,Potency,[2],2.82 µM (active) and 1.41 µM (active)
same,outcome,[3],inactive
same,Potency,[4],22.4 µM (active)
COC(=O)C1=C(C)NC(C)=C(C(=O)OC)C1c1cccc(NC(=O)NCCCN2CCC(c3cccc(OC)c3)CC2)c1,Potency,[5],inactive
CCCCN(CC)c1nc(C)nc2c1c(C)cn2-c1c(C)cc(C)cc1C,Potency,[5],inactive
COc1ccc(Br)cc1S(=O)(=O)NC(=O)/C=C/c1ccccc1Cc1ccc2ccccc2c1,Potency,[4],0.251 µM (active)
same,Potency,[6],inactive
Fc1ccc2[nH]c(CN3CCN(c4ccccn4)CC3)cc2c1,Potency,[5],inactive
same,Potency,[7],inactive
O=[N+]([O-])c1ccc(CNc2nc(NCc3cccc(C(F)(F)F)c3)nc3nc[nH]c23)cc1,Potency,[5],inactive
same,Potency,[7],inactive
CN(C)[C@@H]1C(=O)C(C(=O)NCN2CCCC2)=C(O)[C@@]2(O)C(=O)C3=C(O)c4c(O)cccc4[C@@](C)(O)C3C[C@@H]12 (stereo partly specified),outcome,[3],inactive
same,Potency,[4],0.891 µM (active)
same,Potency,[6],44.7 µM (active)
